# IL1B secr inh: inflammasome signaling inhibition, IL-1 beta readout; THP-1 LPS/ATP IL-1B secretion, AlphaLISA, 16 h; stronger effect = lower value; activity change, % at 57.5 µM; 4.7% of 360,000 active; AID 743279; in the data active = activity change below about -50%; inconclusive = mostly about -30% to -49%; also: % is scaled to controls: 0 for no effect and ±100 for the full control effect
#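 Secreted IL-1B measured by AlphaLISA bead assay after 16 h compound exposure of THP-1 cells; compounds (final up to 57.5 uM) added 1 h before LPS (250 ng/mL) and ATP (1.25 mM) stimulation; lower signal means less secretion.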
# TDP1 cell noCPT: qHTS for Inhibitors of human tyrosyl-DNA phosphodiesterase 1 (TDP1): qHTS in cells in absence of CPT; DT40 Tdp1-/- hTDP1 cells, no CPT, ATP luminescence, 48 h; Potency, µM (titrated, usually from 46.2 µM), without a hit: at the top dose activity change, negative = growth inhibition, usual class: inhibitors; 15% of 420,000 active; also: potency is read from the fitted curve at half-maximal effect; % is scaled to controls: 0 for no effect and ±100 for the full control effect; nearly all actives have a fitted effect of over 55% in size
#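 Stably hTDP1-transfected Tdp1-null chicken DT40 cells were treated with library compounds minus camptothecin and grown for at least 48 hr at 37 °C, after which cellular ATP was quantified by luminescence.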
# TDP1 inh: inhibitors of human tyrosyl-DNA phosphodiesterase TDP1; recombinant TDP1, AlphaScreen DNA substrate cleavage; Potency, µM (series often up to 130 µM), for the others: at the highest dose activity change, negative = inhibition, usual class: inhibitors; Q9NUW8; 0.28% of 350,000 active; AID 485290; also: potency is read from the fitted curve at half-maximal effect; % is scaled to controls: 0 for no effect and ±100 for the full control effect; nearly all actives have a fitted effect of over 40% in size
# Target sequence (Q9NUW8 whole entry, looked up): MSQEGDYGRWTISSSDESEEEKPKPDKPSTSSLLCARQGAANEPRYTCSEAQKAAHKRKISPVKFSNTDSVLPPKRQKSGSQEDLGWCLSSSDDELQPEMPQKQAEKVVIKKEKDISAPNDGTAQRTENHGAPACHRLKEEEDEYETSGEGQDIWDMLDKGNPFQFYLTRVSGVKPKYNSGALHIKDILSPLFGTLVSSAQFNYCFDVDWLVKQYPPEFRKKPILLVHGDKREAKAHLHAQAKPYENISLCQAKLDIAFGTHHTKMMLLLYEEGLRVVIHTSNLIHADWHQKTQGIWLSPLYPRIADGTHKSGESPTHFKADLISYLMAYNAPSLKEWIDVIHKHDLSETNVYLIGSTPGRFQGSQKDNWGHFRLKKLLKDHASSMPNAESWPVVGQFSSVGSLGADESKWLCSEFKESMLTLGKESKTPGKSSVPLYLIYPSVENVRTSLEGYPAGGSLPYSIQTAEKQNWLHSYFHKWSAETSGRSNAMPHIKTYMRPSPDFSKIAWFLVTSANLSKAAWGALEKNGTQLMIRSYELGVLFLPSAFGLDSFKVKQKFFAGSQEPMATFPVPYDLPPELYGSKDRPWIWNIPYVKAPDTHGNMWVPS
#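 Tdp1 1 nM final; 15 min RT w/ cpd; substrate 15 nM, 5 min; beads 10 ug/ml, 10 min; AlphaScreen read. Neg ctrl: no enzyme.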
# HepG2 viability: HepG2 cytotoxicity, counter-screen for TGF-b inhibitors. HepG2 CAGA-GFP viability, ATP luminescence, 18 h. Potency, µM (top dose mostly 46.1 µM), for inactives: at the highest dose activity change, negative = cytotoxicity, usual class: cytotoxic. 0.76% of 410,000 active; also: potency is read from the fitted curve at half-maximal effect
#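 HepG2 CAGA-GFP cells (1000/well, DMEM with 1% FBS) received compound, then TGF-beta at 500 pg/mL final, and were incubated 18 hours at 37 degrees C. Viability was read by CellTiter-Glo luminescence. Media-only wells were set as complete cell-killing and DMSO as no toxicity.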
# TDP1 cell CPT: DT40-hTDP1 cell growth loss with CPT | chicken DT40 Tdp1-/-;hTDP1 cells + 20 nM CPT, ATP luminescence, 48 h | AID 686979 | Potency, µM (highest dose often 46.2 µM), for the others: at the top dose activity change, negative = growth inhibition, hits mostly inhibitors | 12% of 420,000 active; also: potency is read from the fitted curve at half-maximal effect; % is scaled to controls: 0 for no effect and ±100 for the full control effect; nearly all actives have a fitted effect of over 55% in size
#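 Chicken DT40 Tdp1-/- cells complemented with human TDP1, 400 cells/well, exposed to compounds plus 20 nM camptothecin for at least 48 h at 37 C; viability read as ATP content by CellTiter-Glo luminescence.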
# TGFb SMAD3 inh: TGF-b pathway inhibition; HepG2 CAGA-GFP TGF-b/SMAD3 reporter, GFP fluorescence, 18 h; TGF-beta stimulated, 500 pg/mL final; Potency, µM (doses to about 46.1 µM), without a hit: at the highest dose activity, negative = inhibition, usual class: inhibitors; 1.2% of 410,000 active; also: potency is read from the fitted curve at half-maximal effect; % is scaled to controls: 0 for no effect and ±100 for the full control effect; nearly all actives have a fitted effect of over 65% in size
#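 First, reporter cells (HEPG2 CAGA-GFP) rested 2 h at 37 degrees C. Next, compounds were pinned in and TGF-beta added to 500 pg/mL final. After 18 h, GFP was imaged per cell and summed per well.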
# Numbers without * were called inactive; ? = inconclusive; · = no result shown; [ ] = remark or other dose. Most compounds without a hit are left out; they make up all but 18% or so of the library. Unless noted, calls follow the shape of the dose curve; as a rule, active = well fitted curve in the direction sought with a large enough effect; inconclusive = small, poorly fitted or top-dose-only effect, or another doubt; inactive = no such curve, though single readings can be large; an effect the other way counts as inactive or inconclusive.
SMILES,IL1B secr inh,TDP1 cell noCPT,TDP1 inh,HepG2 viability,TDP1 cell CPT,TGFb SMAD3 inh
CCOc1ccccc1NC(=O)c1sc2nc3c(cc2c1N)CN(Cc1ccccc1)CC3,·,23µM*,10%,-14%,16µM*,19%
C=CC(=O)OCC,·,·,7%,·,·,·
CCCCCCCCCCCCCCCC[N+](C)(C)C,-14,1.8µM*,9%,-106%,2.3µM*,?
N#CC1c2ccccc2-n2nncc2CN1S(=O)(=O)c1ccc(Cl)cc1 (stereo unspecified),8,5%,·,-13%,1%,14%
O=c1c(C=NCCN2CCNCC2)c(O)n(C2CCCCC2)c(=O)n1C1CCCCC1,-61*,?,-5%,-101%,16µM*,?
O=C(Oc1ccnc2cc(Cl)ccc12)N1CCOCC1,-19,?,1%,-7%,-22%,-11%
CC1=C(C)[N+](=O)C2CCCCC2N1[O-] (stereo unspecified),-9,5%,1%,-7%,?,1%
CCCNc1nc(-c2cc(C(=O)Nc3ccccc3)on2)cc(C(C)C)n1,-101*,?,·,-26%,?,?
O=c1c2ccccc2nc(/C=C/c2cccc3ccccc23)n1-c1ccc(Cl)cc1,·,26µM*,5%,-12%,21µM*,-1%
O=C1c2cc([N+](=O)[O-])ccc2-c2ncccc21,5,?,·,-33%,?,-14%
CCN(CC)C(=O)c1ccc(NC(=O)CCCSc2ccccc2)cc1,-11,?,1%,-9%,-2%,-8%
O=C1CCCCCN1CP(=O)(O)CCc1ccccc1,6,-9%,0%,-2%,-8%,-3%
O=c1[nH]c(=O)n(-c2ccccc2F)c(O)c1/C=C1\C=Nc2ccccc21,46,21µM*,·,-56%,16µM*,?
OCCCNc1ccccc1,·,-22%,·,·,9%,·
O=C(Oc1ccccc1)N1CCC[C@@]2(CCN(Cc3ccccc3)C2)C1,·,-28%,·,·,-3%,·
CC(C)NC(=O)N1Cc2cc(C(=O)NC3CCCCC3)nc(-c3cccc(-c4cccnc4)c3)c2[C@@H]1CCO,?,10µM*,·,·,12µM*,·
COc1ccccc1-n1c(/C=C/c2ccc(O)cc2)nc2ccccc2c1=O,?,?,·,-12%,?,6%
CCOC(=O)c1ccc(-[n+]2c(-c3ccccc3)cc(-c3ccccc3)cc2-c2ccccc2)cc1,-99*,0.73µM*,4%,-41%,1µM*,?
Cc1ccc(N2C(=O)NC(=O)/C(=C/c3ccoc3)C2=O)cc1,·,?,3.2µM*,1%,-17%,64%
COc1ccc(CN2CCN(C(=O)Cc3ccccc3)CC2)cc1OC,6,0%,·,2%,-24%,3%
CCOP(=O)(c1ccccc1)C(O)c1ccc(F)cc1 (stereo unspecified),8,4%,2%,-3%,4%,-2%
CC/C(=N\N1CCCCCC1)c1c(O)n(-c2ccccc2C)c(=O)[nH]c1=O,2,15µM*,8%,6%,21µM*,0%
O=c1c2ccccc2nc(/C=C/c2cccnc2)n1Cc1ccccc1,?,23µM*,10µM*,0%,?,-2%
O=C1NCCOC(=O)[C@H](Cc2ccc(F)cc2)CC/C=C/C[C@H]1CC(=O)N(CCO)Cc1ccccc1,-6,?,0%,-14%,?,?
